Shown are actives, neighbours in structure and some others; about 2.2% of the full set was active somewhere.
HGIII-sPLA2 inh = human group III sPLA2 inhibitors, primary screen, biochemical, QFRET, BODIPY PC-A2 liposome substrate; Group 3 secretory phospholipase A2 (Homo sapiens), Q9NZ20; QFRET BODIPY PC-A2 liposome hydrolysis, fluorescence; AID 743126, 2013; inhibition, % at 12.2 µM; actives 0.56% (n = 370,000);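 active = inhibition above mean plus 3 SD of compounds lying within the high and low control bounds, cut at about 19% in these data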;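 note: 0% = median of test compound wells and 100% = no enzyme DMSO wells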
Target sequence (Q9NZ20 whole entry, looked up): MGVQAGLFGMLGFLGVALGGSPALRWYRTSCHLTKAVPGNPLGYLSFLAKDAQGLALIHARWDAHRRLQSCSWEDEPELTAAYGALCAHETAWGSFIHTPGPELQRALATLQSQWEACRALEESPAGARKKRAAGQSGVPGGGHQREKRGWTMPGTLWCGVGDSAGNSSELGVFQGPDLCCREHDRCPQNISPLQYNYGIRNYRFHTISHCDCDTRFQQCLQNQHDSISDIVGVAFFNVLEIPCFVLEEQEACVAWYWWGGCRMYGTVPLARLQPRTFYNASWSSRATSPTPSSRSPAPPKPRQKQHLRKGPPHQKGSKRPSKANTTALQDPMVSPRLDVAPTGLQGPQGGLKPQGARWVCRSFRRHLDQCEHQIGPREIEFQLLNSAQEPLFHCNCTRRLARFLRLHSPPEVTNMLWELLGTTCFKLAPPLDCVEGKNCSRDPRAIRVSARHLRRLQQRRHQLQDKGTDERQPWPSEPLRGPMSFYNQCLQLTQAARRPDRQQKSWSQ
HTR5A inv ag = HTR5A inverse agonists in luminescence cell assay, primary screen, counter-screen for OPRM1-OPRD1 heterodimer inverse agonist project, full-deck HTS; actives 0.083% (n = 340,000); 5-hydroxytryptamine receptor 5A (Homo sapiens), P47898; inhibition, % at 9.3 µM; AID 504634, 2011; HTR5A cell line, inverse agonism; in the data active = inhibition mostly above about 23%, no sharp cut-off; inactive = mostly below about 18%;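 note: 0% = cells with DMSO and 100% = no-cell wells with DMSO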
HTR5A ag = HTR5A agonists in luminescence cell assay, primary screen, counter-screen for OPRM1-OPRD1 heterodimer agonist project, full-deck HTS; 5-hydroxytryptamine receptor 5A (Homo sapiens), P47898; cell-based; activation, % at 9.3 µM; actives 0.61% (n = 340,000); in the data active = activation mostly above about 9.5%, no sharp cut-off; inactive = mostly below about 7.6%;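 note: 0% = cells with vehicle only and 100% = reference agonist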
OPRM1-OPRD1 ag = agonists of OPRM1-OPRD1 heterodimerization, primary screen, cell-based, luminescence. cells. AID 504326, 2011. activation, % at 9.3 µM. actives 0.3% (n = 340,000); in the data active = activation above about 18%;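 note: 0% = vehicle-treated cells and 100% = reference agonist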
MOR-DOR inv ag = inverse agonists of MOR-DOR heterodimerization, primary screen, cell-based, luminescence; AID 504357, 2011; inhibition, % at 9.3 µM; cell-based MOR-DOR heterodimer luminescence, inverse agonism; actives 0.21% (n = 340,000); in the data active = inhibition above about 22%, passing the limit was not always enough;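 note: 0% = cells with DMSO and 100% = wells without cells with DMSO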
HTR2A ag = mouse Htr2a agonists via beta-arrestin recruitment, primary screen, cell-based, luminescence | AID 624169, 2012 | actives 0.66% (n = 360,000) | activation, % at 7.6 µM | 5-hydroxytryptamine receptor 2A (Mus musculus), P35363 | CHO-K1 mHTR2A beta-arrestin complementation; percent of 30 µM serotonin response;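 active = activation above a run cutoff, the mean activation of all tested compounds plus 3 SD, cut at about 14% in these data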;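 note: 0% = plate median of compound wells and 100% = 30 µM serotonin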
hGIII sPLA2 conf = human group III sPLA2 inhibitors, confirmation, biochemical, QFRET, triplicate; shares compounds with HGIII-sPLA2 inh; recombinant hGIII-sPLA2, BODIPY PC-A2 QFRET fluorescence; inhibition, % at 12.2 µM; actives 34% (n = 2,000); AID 743280, 2014;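 active = mean inhibition across triplicates above the hit cutoff set in the earlier primary screen, cut at about 19% in these data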;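 note: 0% = enzyme with DMSO and 100% = DMSO wells lacking enzyme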
535nm interf = 535nm fluorescence optical interference, confirmation, artefact control for HGIII-sPLA2 inhibitor project, biochemical, QFRET; AID 743282, 2014; shares compounds with HGIII-sPLA2 inh; inhibition, % at 12.2 µM; actives 8.5% (n = 2,000); BODIPY FL product fluorescence interference;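 active = average inhibition above the solvent-only control mean plus 3 SD, cut at about 6% in these data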;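 note: 0% = DMSO with substrate plus product and 100% = DMSO with substrate alone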
535nm interf DR = 535nm fluorescence optical interference, dose response, artefact control for HGIII-sPLA2 inhibitor project, biochemical, QFRET | BODIPY FL product fluorescence interference, cell-free | IC50, µM | shares compounds with HGIII-sPLA2 inh | 240 tested, under 10 active;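 active = IC50 at or below 10 µM; inactive = IC50 above 10 µM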
* hit, by the source's call; nt = not tested or not shown.

SMILES | HGIII-sPLA2 inh | HTR5A inv ag | HTR5A ag | OPRM1-OPRD1 ag | MOR-DOR inv ag | HTR2A ag | hGIII sPLA2 conf | 535nm interf | others
Cc1ccc(NC(=S)NNC(=O)c2nn(C)c(C)c2Cl)cc1 | 38* | 17 | 0 | -5 | 24 | 1 | 48* | 1 | 535nm interf DR=>122
COC(=O)[C@]12CCCCC=C1N(Cc1ccc(OC)cc1)C(=O)[C@@H]2CC(=O)NCc1ccc(OC)c(OC)c1 | -14 | nt | nt | nt | nt | nt | nt | nt
CCOc1ccccc1Nc1nc2ccccc2n2cnnc12 | 1 | 1 | 0 | -4 | 21 | -3 | nt | nt
CCC(Oc1ccccc1)C(=O)NCCOC (stereo not given) | 21* | -1 | -2 | -2 | 9 | 0 | 0 | -7
COc1ccc(N2CCN(CCCNC(=O)Cn3c(=O)c4cccn4c4cccnc43)CC2)c(OC)c1 | 6 | nt | nt | nt | nt | nt | nt | nt
O=C(N/N=C/c1cc([N+](=O)[O-])ccc1O)c1cc(-c2ccccc2)nc2ccccc12 | 3 | -16 | -2 | -2 | 9 | 1 | nt | nt
COc1cccc(/C=N/NC(=O)C(=O)Nc2ccccc2OC(F)(F)C(F)F)c1 | 21* | -13 | -2 | 5 | -30 | -4 | 5 | -4
COC(=O)C[C@H]1CC[C@@H]2[C@H](COc3ccc(NC(=O)C(C)C)cc3C(=O)N2C)O1 | 19* | nt | nt | nt | nt | nt | 0 | -6
OCCN1CN(c2ccccc2)C(=S)N(c2ccccc2)C1 | 10 | nt | nt | nt | nt | nt | nt | nt
CC1(C)Cc2nc3sc(C(=O)NCCCO)c(N)c3cc2CO1 | 21* | -16 | 0 | -2 | 8 | 6 | -1 | -4
Cc1ccccc1S(=O)(=O)N(C)C[C@@H]1OCc2cn(nn2)CCCC(=O)N([C@@H](C)CO)C[C@H]1C | -3 | nt | nt | nt | nt | nt | nt | nt
O=C(Nc1ccccc1)C1C2/C=C\CCCCC21 (stereo not given) | 0 | -45 | -3 | 4 | -26 | 6 | nt | nt
O=[N+]([O-])c1ccc(Cl)cc1N/N=C/c1ccncc1 | 20* | -50 | -3 | 0 | 2 | 3 | 9 | 1
CCCCN1CCN(C(=O)c2cn(C(C)c3ccccc3)nn2)CC1 (stereo not given) | 1 | nt | nt | nt | nt | nt | nt | nt
COC(=O)[C@]12C[C@H](CC(=O)NCCCCc3ccccc3)C(=O)N(CCC3=CCCCC3)C1=C[C@H](C(C)(C)C)O[C@@H]2C | -2 | nt | nt | nt | nt | nt | nt | nt
COc1cccc(-n2sc3c(c2=S)-c2cc(OC)ccc2NC3(C)C)c1 | 27* | -6 | 0 | 5 | -27 | -4 | 17 | 0
Oc1ccccc1C=NN=C1c2ccccc2-c2ccccc21 | 4 | 15 | -4 | -5 | 23 | -3 | nt | nt
Cc1ccc(Cn2c(=O)c3c(nc4n3CCCN4Cc3ccccc3)n(C)c2=O)cc1 | 73* | 8 | -3 | -4 | 15 | 1 | 7 | -17
CN(/N=C/c1ccc2c(c1)OCO2)c1ccccc1 | 23* | 3 | -1 | 7 | -35 | -1 | 41* | 6.6*
O=C(CSc1nnc(-c2ccccc2)n1-c1ccc(Cl)cc1)NNC(=S)Nc1ccccc1 | 26* | -4 | -1 | 0 | 2 | 0 | 39* | -7 | 535nm interf DR=>122
Nc1[nH]c(C(=O)c2ccccc2)c(-c2ccc(Cl)cc2Cl)c1C(=O)c1ccc(Cl)c(Cl)c1 | 7 | nt | nt | nt | nt | -1 | nt | nt
O=C(COC(=O)c1ccc(Sc2ncn[nH]2)c([N+](=O)[O-])c1)Nc1cccc(Cl)c1F | -30 | nt | nt | nt | nt | nt | nt | nt
